# Experiments:
# [1] = target: Tumor necrosis factor receptor superfamily member 10B (Homo sapiens) (UniProt O14763); assay: caspase-8 TRAIL sensitization, hit retest, confirmation, cell-based, NB7+caspase-8, with/without TRAIL, luminescence panel (AID 651596); details: NB7 neuroblastoma + caspase-8, TRAIL sensitization, luminescence viability, with TRAIL, mean of runs, at 10 µM, stronger effect = higher value
# [2] = as above; details: NB7 neuroblastoma + caspase-8, without TRAIL, luminescence viability, without TRAIL, mean of runs, at 10 µM
# Chain of Tumor necrosis factor receptor superfamily member 10B (Homo sapiens) (O14763 whole entry, looked up): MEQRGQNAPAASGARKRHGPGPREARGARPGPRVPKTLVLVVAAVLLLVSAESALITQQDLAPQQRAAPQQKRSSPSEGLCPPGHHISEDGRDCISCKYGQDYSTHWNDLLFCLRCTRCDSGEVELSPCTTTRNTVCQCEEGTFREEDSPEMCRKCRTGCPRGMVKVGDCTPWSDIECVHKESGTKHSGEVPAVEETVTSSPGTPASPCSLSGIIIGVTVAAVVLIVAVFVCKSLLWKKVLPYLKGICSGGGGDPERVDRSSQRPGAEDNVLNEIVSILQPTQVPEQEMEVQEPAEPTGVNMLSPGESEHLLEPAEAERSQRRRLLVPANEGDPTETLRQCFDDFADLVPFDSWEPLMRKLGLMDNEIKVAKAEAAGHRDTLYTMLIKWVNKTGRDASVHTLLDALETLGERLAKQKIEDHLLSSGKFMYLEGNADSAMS
Structure (SMILES),activity [1] [%],activity [2] [%]
COc1ccc(C[C@H](N)C(=O)N[C@H]2[C@@H](O)[C@H](n3cnc4c(N(C)C)ncnc43)O[C@@H]2CO)cc1,98.4,99.2
Cc1nn(-c2ccccc2Cl)c(Cl)c1/C=N/Nc1cccc(C(=O)O)c1,68.9,62.9
CCc1nnc(NC(=O)c2nc(S(=O)(=O)Cc3cccc(C)c3)ncc2Cl)s1,97.6,90.3
CN(C(=O)c1ccc(NC(=O)Cc2cccc(NC(=O)C3CCCN(S(=O)(=O)c4cccc([N+](=O)[O-])c4)C3)c2)cc1)C1CC1 (configuration not stated),56.3,36.1
COc1ccc(C2CC(c3ccc(Br)cc3)=NN2C(=O)CSC2=NN3CCCC(=O)N=C3S2)cc1 (configuration not stated),95.8,90.9
COc1ccc2nc(NC(=O)c3ccc([N+](=O)[O-])o3)sc2c1,37.6,77.8
O=C1Nc2ccccc2N(C(=O)c2ccc3ccccc3c2)C1c1nc2ccccc2[nH]1 (configuration not stated),48.1,43.4
Cc1ccnc(NC(=O)c2ccc(Br)s2)c1,52.3,53
CC(C)(C)OC(=O)NCc1ccc(CNC(=O)c2[nH]cnc2C(=O)Nc2ccccc2F)cc1,43.6,34.9
Cc1nc(-c2ccc(NC(=O)c3ccccc3)cc2)cs1,80.8,76.2
Cn1c2c(c(=O)n(C)c1=O)C(C(F)(F)F)(C(F)(F)F)N=C(c1ccc(Cl)cc1)N2,54.8,52.3
COc1ccc(-c2ccc(SC)nn2)cc1,88.9,90.2
OCC1OC(n2cnc3c(NCc4ccco4)ncnc32)C(O)C1O (configuration not stated),46.1,54.3
Cc1csc(N/N=C/c2ccccn2)n1,59.2,69.7
CCOc1ccc(/C=C2\CCc3ccccc3C2=O)cc1,83.2,79.2
O=C(Nc1ccc2c(c1)CCC2)c1ccccc1F,30.3,36.4

Structure (SMILES),activity [1] [%],activity [2] [%]
C/C(=N\NC(=O)c1ccccc1F)c1cccc(NC(=O)c2ccc(C)cc2)c1,59.8,71.5
O=C(Nc1nc2ccccc2[nH]1)c1ccc(OC(F)F)cc1,95.3,94.6
c1cncc(-c2nc3cc4ccccc4cc3[nH]2)c1,66.7,57.3
C#Cc1ccc(NC(=O)C2(C)CCN2C(=O)C2(c3ccccc3)CCCC2)cc1 (configuration not stated),91.3,84.6
CC(=O)c1ccc(N2CCN(c3ccc4cc(S(=O)(=O)N5CCC(C)CC5)ccc4n3)CC2)cc1,56.4,19.2
CCN(c1ccccc1)S(=O)(=O)c1ccc(OC)c(NC(=O)c2cc(F)c(F)c(F)c2F)c1,63.3,87.5
COc1ccc(NC(=O)c2ccc(C)cc2)cc1,66.1,60.3
c1ccn2cc(-c3ccc4c(c3)OCCO4)nc2c1,89,86
Cc1ccc(-c2cn3cc([N+](=O)[O-])ccc3n2)cc1,50.9,41.5
CCCNC(=O)c1ccc(-c2nc3ccccc3s2)s1,87.8,83.5
CCc1ccc([C@H]2[C@@H]3C(=O)C[C@@H]4C(=O)N(c5ccccc5)C(=O)[C@@H]4[C@@H]3CN2S(=O)(=O)c2ccc(C)cc2)cc1,-4.35,-7.2
Cc1ccc(-c2cc(C(=O)N3CCCC3)no2)cc1,73.3,67
CC(C)c1ccc(C(=O)NC2=NCCS2)cc1,63.5,67.1
COc1ccc(-c2cc3cccc(OC)c3oc2=O)cc1,81.8,80.2
CCCCC(=O)Nc1cc(C)c2c(=O)oc3ccccc3c2n1,62.4,56.6

# Source: PubChem BioAssay
